Records with an inconclusive call do not appear. A call without a number means that no potency is given here. Calls of active or inactive are those of the source. The call rests on the fitted dose curve; in most records, active means well fitted curve in the direction sought with a large enough effect; inconclusive means small, poorly fitted or top-dose-only effect, or another doubt; inactive means no such curve, though single readings can be large; an effect the other way counts as inactive or inconclusive.

Chain of Glucagon-like peptide 1 receptor (Homo sapiens) (P43220 whole entry, looked up): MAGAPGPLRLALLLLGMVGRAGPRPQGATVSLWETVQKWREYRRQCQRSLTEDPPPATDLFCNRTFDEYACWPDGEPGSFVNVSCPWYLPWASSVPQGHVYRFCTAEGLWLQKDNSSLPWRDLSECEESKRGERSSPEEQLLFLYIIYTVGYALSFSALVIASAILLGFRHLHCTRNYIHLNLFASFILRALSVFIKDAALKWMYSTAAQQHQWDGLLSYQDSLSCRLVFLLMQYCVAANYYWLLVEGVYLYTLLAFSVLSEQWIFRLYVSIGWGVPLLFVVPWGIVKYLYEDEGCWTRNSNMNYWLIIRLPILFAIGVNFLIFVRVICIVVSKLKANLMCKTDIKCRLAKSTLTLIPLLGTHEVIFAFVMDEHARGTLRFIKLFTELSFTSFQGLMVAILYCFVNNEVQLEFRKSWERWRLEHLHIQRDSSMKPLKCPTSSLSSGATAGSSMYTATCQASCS
Chain of Glutaminase kidney isoform, mitochondrial (Homo sapiens) (O94925 whole entry, looked up, canonical isoform): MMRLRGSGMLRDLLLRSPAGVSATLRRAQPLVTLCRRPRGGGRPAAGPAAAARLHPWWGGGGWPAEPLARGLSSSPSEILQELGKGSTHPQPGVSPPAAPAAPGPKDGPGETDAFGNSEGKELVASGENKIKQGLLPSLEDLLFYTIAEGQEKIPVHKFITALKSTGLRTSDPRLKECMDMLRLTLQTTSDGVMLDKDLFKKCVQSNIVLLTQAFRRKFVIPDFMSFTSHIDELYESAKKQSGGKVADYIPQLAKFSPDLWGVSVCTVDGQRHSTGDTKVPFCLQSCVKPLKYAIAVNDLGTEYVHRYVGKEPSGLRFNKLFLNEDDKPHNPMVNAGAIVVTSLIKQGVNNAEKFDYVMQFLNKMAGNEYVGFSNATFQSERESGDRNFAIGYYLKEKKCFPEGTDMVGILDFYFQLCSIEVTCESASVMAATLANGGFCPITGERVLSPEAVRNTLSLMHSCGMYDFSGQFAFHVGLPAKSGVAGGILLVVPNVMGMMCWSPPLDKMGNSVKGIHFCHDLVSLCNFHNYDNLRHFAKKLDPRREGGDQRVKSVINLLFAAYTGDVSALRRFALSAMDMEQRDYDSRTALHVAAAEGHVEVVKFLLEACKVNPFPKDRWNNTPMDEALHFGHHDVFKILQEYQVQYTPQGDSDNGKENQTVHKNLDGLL

One experiment has as its target Glutaminase kidney isoform, mitochondrial (Homo sapiens) (UniProt O94925). Nature of the experiment: qHTS for Inhibitors of Glutaminase (GLS): LOPAC Validation (AID 624146). Further: nearly all actives have a fitted effect of over 60% in size. Further: potency means the concentration at half of the fitted maximal effect. To be noted: glutaminase enzyme activity inhibition; series mostly up to 46.1 µM. In a few lines:
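hKGA in 45 mM KH2PO4 (pH 8.2), 0.02% Tween-20 with compound, then 1mM L-Glutamine (stock as added) plus glutamate oxidase/HRP/Amplex red coupling mix. Fluorescence read initially and after 30 min at RT; signal change reflects glutamate formation.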
On to `CC[n+]1c(/C=C/C=C2/N(C)c3ccccc3C2(C)C)sc2ccccc21`, for which the Potency was 11.2 µM (active).

As for `CC(C)NCC(O)COc1ccc(CC(N)=O)cc1` (configuration not stated), the Potency result was “inactive”.

As for `CCCCCC[C@@H]([C@@H](C)O)n1cnc2c(N)ncnc21`, the Potency entry was “inactive”.

For the molecule `NCCNS(=O)(=O)c1cccc2c(Cl)cccc12`, the Potency entry is “inactive”.

As for `OC1(c2ccc(Cl)cc2)CCN(Cc2c[nH]c3ccccc23)CC1`, the Potency entry was “inactive”.

Turning to `N[C@@H](Cc1ccc(F)cc1)C(=O)O`, the Potency entry is “inactive”.

Consider `COc1cc(/C=C(\C#N)C(=O)Nc2nnc(C(F)(F)F)s2)ccc1OCc1ccc(C(F)(F)F)cc1C(F)(F)F`, for which the Potency entry is “inactive”.

`c1ccc2c(c1)CCC[C@H]2Nc1nc2ccccc2[nH]1`: the Potency entry is “inactive”.

With `O=S(=O)(c1cccc2c(Cl)cccc12)N1CCCNCC1`, the Potency result was “inactive”.

In the case of `O=C(O)/C=C/c1ccc(O)c(O)c1`, the Potency was 2 µM (active).

For `COc1cc(CNC(=O)CCCCCCC(C)C)ccc1O`, the Potency was 3.16 µM (active).

For the molecule `CC(=O)O[C@H]1Cc2ccccc2N(C(N)=O)c2ccccc21`, the Potency entry is “inactive”.

For the molecule `CC(C)[C@@H]1CC[C@@H](C)C[C@@H]1P(=O)(c1ccccc1)c1ccccc1`, the Potency entry is “inactive”.

In the case of `CC(C)NC[C@H](O)COc1cccc2ccccc12`, the Potency result was “inactive”.

For `O=c1cc(-c2ccccc2F)[nH]c2cc3c(cc12)OCO3`, the Potency result is “inactive”.

Regarding `Nc1ncnc2c1nc(Br)n2C1OC2COP(=O)(O)O[C@@H]2C1O` (some centres not stated), the Potency entry was “inactive”.

System in a further experiment: not listed separately
Nature of the experiment: qHTS of Trypanosoma Brucei Inhibitors: LOPAC Validation (AID 624147). Conditions: purified enzyme assay, luminescence, 45 min; series mostly up to 57.5 µM. The gist of the method: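 Quantitative HTS: titrated library compounds versus trypanosomal pyruvate kinase in TEA buffer (pH 7.2) containing KCl, MgCl2, BSA and Tween-20. Reactions were initiated with ADP, 130 uM final. Kinase-Glo Plus luminescence was read after 45 min at RT.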
On to `CCN(c1nc(N)c(C(=O)N=C(N)N)nc1Cl)C(C)C`, for which the Potency entry was “inactive”.

Turning to `O=C1Nc2ccc(I)cc2/C1=C/c1cc(Br)c(O)c(Br)c1`, the Potency entry is “inactive”.

With `CCCCCCCC/C=C\CCCCCCCC(=O)NCCc1ccc(O)c(O)c1`, the Potency entry was “inactive”.

For `CNCCc1cnc(CCC(c2ccccc2)c2ccccc2)[nH]1`, the Potency entry is “inactive”.

`C[C@]12C=CC(=O)C=C1CC[C@@H]1C2=CC[C@]2(C)[C@@H](C(=O)CN3CCN(c4cc(N5CCCC5)nc(N5CCCC5)n4)CC3)CC[C@@H]12`: the Potency entry was “inactive”.

For the molecule `C[C@@H](NCCc1ccc(O)cc1)[C@@H](O)c1ccc(O)cc1`, the Potency entry is “inactive”.

For the molecule `CN1Cc2sccc2C(c2ccc(O)c(O)c2)C1` (configuration not stated), the Potency entry is “inactive”.

For the molecule `C[C@H](O)C(=O)C1=Nc2c(nc(N)[nH]c2=O)NC1`, the Potency entry was “inactive”.

For the molecule `O=c1onc2n1-c1cc(Br)ccc1OC2`, the Potency entry was “inactive”.

Turning to `CN1CCc2cc(Cl)c(O)cc2[C@@H](c2ccccc2)C1`, the Potency entry was “inactive”.

As to `C[C@H]1CC2C3CCC4=CC(=O)C=C[C@]4(C)[C@@]3(Cl)[C@@H](O)C[C@]2(C)[C@@]1(O)C(=O)CO` (some centres not stated), the Potency result was “inactive”.

Regarding `CCCCCCN(CCCCCC)C(=O)Cc1c(-c2ccc(F)cc2)[nH]c2ccccc12`, the Potency entry was “inactive”.

`CN(CC[C@@H](Oc1ccc(C(F)(F)F)cc1)c1ccccc1)CC(=O)O`: the Potency result was “inactive”.

As to `N#Cc1cc([N+](=O)[O-])c2sc(C(N)=O)[n+]([O-])c2c1`, the Potency result is “inactive”.

As to `c1ccc(C(NCc2cccnc2)(c2ccccc2)c2ccccc2)cc1`, the Potency result was “inactive”.

For the molecule `Cn1cc(C(F)(F)F)nc1-c1ccc(OCC(O)CNCCOc2ccc(O)c(C(N)=O)c2)cc1` (configuration not stated), the Potency entry was “inactive”.

Regarding `CC(=O)N[C@@H](Cc1c[nH]c2ccccc12)C(=O)OCc1cc(C(F)(F)F)cc(C(F)(F)F)c1`, the Potency entry is “inactive”.

Take `Nc1ncnc2c1c(-c1ccc(Oc3ccccc3)cc1)cn2C1CCCC1`: the Potency entry is “inactive”.

As for `CCCCCCCCCCC(C)(C)C(=O)Nc1c(OC)cc(OC)cc1OC`, the Potency entry was “inactive”.

Consider `O=c1ccc2c(OCCCCc3ccccc3)c3ccoc3cc2o1`, for which the Potency result was “inactive”.

In the next experiment the target is Glucagon-like peptide 1 receptor (Homo sapiens) (UniProt P43220). Nature of the experiment: qHTS of GLP-1 Receptor Agonists: LOPAC Validation (AID 624148).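 Further: luminescence from a luciferase reporter switched on by cAMP; higher luminescence signal means agonism.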 Conditions: GLP-1R agonist cell assay; series mostly up to 46.1 µM. The gist of the method:
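Agonism scored as increased luciferase luminescence driven by cAMP in HEK293 clones carrying GLP-1R. Cells settled 12 hours, received compound for 4-6 hr at 37 deg C, 5% CO2, and were read after 12 min detection reagent at RT.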
On to `CCN(c1nc(N)c(C(=O)N=C(N)N)nc1Cl)C(C)C`, for which the Potency entry was “inactive”.

On to `O=C1Nc2ccc(I)cc2/C1=C/c1cc(Br)c(O)c(Br)c1`, for which the Potency result is “inactive”.

For `COc1cc(N)c(Cl)cc1C(=O)OCCN1CCCCC1`, the Potency entry was “inactive”.

Take `CC[n+]1c(/C=C/C=C2/N(C)c3ccccc3C2(C)C)sc2ccccc21`: the Potency result is “inactive”.

For the molecule `CCCCCCCC/C=C\CCCCCCCC(=O)NCCc1ccc(O)c(O)c1`, the Potency entry was “inactive”.

For the molecule `C[C@]12C=CC(=O)C=C1CC[C@@H]1C2=CC[C@]2(C)[C@@H](C(=O)CN3CCN(c4cc(N5CCCC5)nc(N5CCCC5)n4)CC3)CC[C@@H]12`, the Potency result is “inactive”.

Consider `CN1Cc2sccc2C(c2ccc(O)c(O)c2)C1` (configuration not stated), for which the Potency result was “inactive”.

Turning to `CCCCCC[C@@H]([C@@H](C)O)n1cnc2c(N)ncnc21`, the Potency result was “inactive”.

In the case of `C[C@H](O)C(=O)C1=Nc2c(nc(N)[nH]c2=O)NC1`, the Potency entry was “inactive”.

`NCCNS(=O)(=O)c1cccc2c(Cl)cccc12`: the Potency entry was “inactive”.

On to `O=c1onc2n1-c1cc(Br)ccc1OC2`, for which the Potency entry was “inactive”.

For `OC1(c2ccc(Cl)cc2)CCN(Cc2c[nH]c3ccccc23)CC1`, the Potency result is “inactive”.

As to `CN1CCc2cc(Cl)c(O)cc2[C@@H](c2ccccc2)C1`, the Potency result was “inactive”.

In the case of `CCCCCCN(CCCCCC)C(=O)Cc1c(-c2ccc(F)cc2)[nH]c2ccccc12`, the Potency result was “inactive”.

`CN(CC[C@@H](Oc1ccc(C(F)(F)F)cc1)c1ccccc1)CC(=O)O`: the Potency entry was “inactive”.

For the molecule `N#Cc1cc([N+](=O)[O-])c2sc(C(N)=O)[n+]([O-])c2c1`, the Potency result was “inactive”.

As to `c1ccc(C(NCc2cccnc2)(c2ccccc2)c2ccccc2)cc1`, the Potency entry was “inactive”.

For `N[C@@H](Cc1ccc(F)cc1)C(=O)O`, the Potency entry is “inactive”.

Turning to `COc1cc(/C=C(\C#N)C(=O)Nc2nnc(C(F)(F)F)s2)ccc1OCc1ccc(C(F)(F)F)cc1C(F)(F)F`, the Potency result is “inactive”.

As to `COc1cc([C@@H]2c3cc4c(cc3[C@H](O)C3COC(=O)[C@@H]32)OCO4)cc(OC)c1OC` (some centres not stated), the Potency result was “inactive”.

Turning to `CN(C)CCC(c1ccc(Br)cc1)c1ccccn1` (configuration not stated), the Potency result is “inactive”.

As to `O=S(=O)(c1cccc2c(Cl)cccc12)N1CCCNCC1`, the Potency entry was “inactive”.

On to `Cn1cc(C(F)(F)F)nc1-c1ccc(OCC(O)CNCCOc2ccc(O)c(C(N)=O)c2)cc1` (configuration not stated), for which the Potency result was “inactive”.

For the molecule `COc1cc(CNC(=O)CCCCCCC(C)C)ccc1O`, the Potency result is “inactive”.

In the case of `CC(=O)N[C@@H](Cc1c[nH]c2ccccc12)C(=O)OCc1cc(C(F)(F)F)cc(C(F)(F)F)c1`, the Potency entry is “inactive”.

On to `CC(=O)O[C@H]1Cc2ccccc2N(C(N)=O)c2ccccc21`, for which the Potency result is “inactive”.

For the molecule `CC(C)[C@@H]1CC[C@@H](C)C[C@@H]1P(=O)(c1ccccc1)c1ccccc1`, the Potency result is “inactive”.

With `CCCCCCCCCCC(C)(C)C(=O)Nc1c(OC)cc(OC)cc1OC`, the Potency result was “inactive”.

On to `O=c1ccc2c(OCCCCc3ccccc3)c3ccoc3cc2o1`, for which the Potency entry was “inactive”.

Turning to `O=c1cc(-c2ccccc2F)[nH]c2cc3c(cc12)OCO3`, the Potency entry was “inactive”.

With `Nc1ncnc2c1nc(Br)n2C1OC2COP(=O)(O)O[C@@H]2C1O` (some centres not stated), the Potency result was “inactive”.

The values above are taken from PubChem BioAssay (NCATS).
